Data taken from ChEMBL document CHEMBL3988442, “University of Dundee, Small-Polar-MMV Screening Library” (2021).
For some of these results: Potency and affinity values are given separately.

Experiments:
Parameters in all cases: scale not given: direction of the effect not stated beside the values
[1] = target: Protein translocase subunit SecA (Escherichia coli (strain K12)) (UniProt P10408); experiment: Assay to Identify E. coli SecA ATPase Inhibitors; format: functional; conditions: 30 µM
[2] = target: T1, Ubiquitin-activating enzyme e1, putative (Leishmania donovani (strain BPK282A1)) (UniProt E9BSI1); experiment: Leishmania donovani Ubiquitin Activating Enzyme (LdE1); format: functional; conditions: 30 µM
T1 sequence (whole entry): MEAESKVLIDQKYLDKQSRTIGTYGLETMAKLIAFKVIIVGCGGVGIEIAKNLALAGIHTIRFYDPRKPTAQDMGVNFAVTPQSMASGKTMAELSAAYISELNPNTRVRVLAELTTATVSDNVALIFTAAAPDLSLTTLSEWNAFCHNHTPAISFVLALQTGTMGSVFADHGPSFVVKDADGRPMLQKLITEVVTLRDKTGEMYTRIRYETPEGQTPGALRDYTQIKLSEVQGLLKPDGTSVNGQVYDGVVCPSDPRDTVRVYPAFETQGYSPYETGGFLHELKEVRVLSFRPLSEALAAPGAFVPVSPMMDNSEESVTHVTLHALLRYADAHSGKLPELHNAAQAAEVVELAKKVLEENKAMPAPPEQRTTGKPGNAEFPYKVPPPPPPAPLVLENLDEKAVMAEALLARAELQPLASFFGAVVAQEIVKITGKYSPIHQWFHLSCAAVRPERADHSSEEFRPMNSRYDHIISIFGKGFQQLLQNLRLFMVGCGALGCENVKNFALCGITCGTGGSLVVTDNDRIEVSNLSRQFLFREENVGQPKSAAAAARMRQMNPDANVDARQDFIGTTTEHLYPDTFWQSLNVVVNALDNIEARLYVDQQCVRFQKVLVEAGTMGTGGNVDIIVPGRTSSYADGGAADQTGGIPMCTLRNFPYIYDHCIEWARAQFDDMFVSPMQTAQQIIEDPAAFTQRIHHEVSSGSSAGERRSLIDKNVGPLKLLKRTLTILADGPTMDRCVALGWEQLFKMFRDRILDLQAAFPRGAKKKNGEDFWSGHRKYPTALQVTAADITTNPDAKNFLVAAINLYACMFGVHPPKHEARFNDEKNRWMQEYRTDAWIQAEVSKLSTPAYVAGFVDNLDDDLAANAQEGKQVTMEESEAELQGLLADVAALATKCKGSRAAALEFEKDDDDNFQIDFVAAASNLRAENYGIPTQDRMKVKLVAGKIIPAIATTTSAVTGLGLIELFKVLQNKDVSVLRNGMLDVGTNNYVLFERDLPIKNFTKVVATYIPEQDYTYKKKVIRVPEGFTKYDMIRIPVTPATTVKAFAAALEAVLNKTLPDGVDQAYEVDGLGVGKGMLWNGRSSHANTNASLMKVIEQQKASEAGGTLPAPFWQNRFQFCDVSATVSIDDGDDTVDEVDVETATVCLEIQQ

[3] = target: AMP-activated protein kinase, AMPK (Homo sapiens) (UniProt P54646+O43741+P54619+Q9UGJ0+Q9Y478+Q13131+Q9UGI9); experiment: AMP-dependent Kinase enzyme assay. An in vitro enzyme assay that detects ADP turnover that is directly proportional to AMPK activity. This uses naive AMPK that is activated during the assay with MK-8722; format: functional; conditions: 30 µM
[4] = target: Sialic acid-binding Ig-like lectin 9 (Homo sapiens) (UniProt Q9Y336); experiment: Hs-Siglec9 ALPHAscreen SOP 20170721; conditions: 10 µM
Sialic acid-binding Ig-like lectin 9 (Homo sapiens), sequence (Q9Y336 whole entry): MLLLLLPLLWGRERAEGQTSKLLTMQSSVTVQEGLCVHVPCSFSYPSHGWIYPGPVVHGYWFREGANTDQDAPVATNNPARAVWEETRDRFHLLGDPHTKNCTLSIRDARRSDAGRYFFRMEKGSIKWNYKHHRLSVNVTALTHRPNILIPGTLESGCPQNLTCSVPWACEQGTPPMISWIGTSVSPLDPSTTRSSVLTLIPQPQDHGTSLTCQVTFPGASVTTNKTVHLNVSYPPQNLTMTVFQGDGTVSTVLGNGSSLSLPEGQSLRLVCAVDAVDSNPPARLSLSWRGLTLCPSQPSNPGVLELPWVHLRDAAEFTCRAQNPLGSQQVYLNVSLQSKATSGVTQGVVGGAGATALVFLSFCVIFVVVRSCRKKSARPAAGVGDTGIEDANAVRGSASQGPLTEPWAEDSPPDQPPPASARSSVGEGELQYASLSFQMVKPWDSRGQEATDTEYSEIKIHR

Trypanosoma cruzi = experiment: Trypanosoma cruzi phosphomannomutase and mannose-1-phosphate guanylyltransferase assay; format: functional; conditions: 10 µM
[5] = target: T2, Arginase-2, mitochondrial (Homo sapiens) (UniProt P78540); experiment: in vitro enzyme assay to detect the production of urea directly proportional to the activity of Arginase II; format: functional; conditions: 33.3 µM; also: in the data most compounds retested in dose-response had high values
T2 sequence (whole entry): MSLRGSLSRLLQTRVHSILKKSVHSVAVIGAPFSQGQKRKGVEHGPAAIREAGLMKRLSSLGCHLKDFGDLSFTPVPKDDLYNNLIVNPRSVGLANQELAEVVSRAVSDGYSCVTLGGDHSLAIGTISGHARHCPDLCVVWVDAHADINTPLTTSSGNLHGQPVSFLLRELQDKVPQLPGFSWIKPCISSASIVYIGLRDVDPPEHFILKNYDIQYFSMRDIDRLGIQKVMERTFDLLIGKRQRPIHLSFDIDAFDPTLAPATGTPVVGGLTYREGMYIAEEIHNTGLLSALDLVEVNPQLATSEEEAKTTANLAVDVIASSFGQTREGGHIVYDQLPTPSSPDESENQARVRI

[6] = target: T3, Proteasome subunit beta (Trypanosoma cruzi) (UniProt O96673); experiment: Trypanosoma cruzi proteasome chymotrypsin-like activity (TcProtChymo) assay.; also: in the data most compounds retested in dose-response had high values; format: functional; conditions: 9.37 µM
T3 sequence (whole entry): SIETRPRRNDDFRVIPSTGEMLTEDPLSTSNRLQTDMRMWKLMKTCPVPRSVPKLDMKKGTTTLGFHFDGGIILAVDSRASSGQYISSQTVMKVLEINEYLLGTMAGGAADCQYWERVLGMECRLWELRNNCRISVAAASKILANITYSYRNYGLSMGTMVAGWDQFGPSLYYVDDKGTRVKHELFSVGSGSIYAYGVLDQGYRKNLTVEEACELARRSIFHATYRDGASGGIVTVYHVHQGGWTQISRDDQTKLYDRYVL

Homo sapiens = species on record: Homo sapiens; experiment: To identify inhibition of the IFN signalling (Jak-Stat) pathway via expression of an eGFP reporter gene under the control of an IFN-stimulated response element (ISRE) containing MxA promoter.; format: functional; conditions: 30 µM
[7] = target: T4, Tyrosyl-tRNA synthetase, putative (Trypanosoma cruzi (strain CL Brener)) (UniProt Q4DSP6); experiment: Trypanosoma cruzi tyrosyl tRNA synthetase (TcYRS) _High Tyrosine SOP; format: functional; conditions: 30 µM; also: in the data most compounds retested in dose-response had high values
T4 sequence (whole entry): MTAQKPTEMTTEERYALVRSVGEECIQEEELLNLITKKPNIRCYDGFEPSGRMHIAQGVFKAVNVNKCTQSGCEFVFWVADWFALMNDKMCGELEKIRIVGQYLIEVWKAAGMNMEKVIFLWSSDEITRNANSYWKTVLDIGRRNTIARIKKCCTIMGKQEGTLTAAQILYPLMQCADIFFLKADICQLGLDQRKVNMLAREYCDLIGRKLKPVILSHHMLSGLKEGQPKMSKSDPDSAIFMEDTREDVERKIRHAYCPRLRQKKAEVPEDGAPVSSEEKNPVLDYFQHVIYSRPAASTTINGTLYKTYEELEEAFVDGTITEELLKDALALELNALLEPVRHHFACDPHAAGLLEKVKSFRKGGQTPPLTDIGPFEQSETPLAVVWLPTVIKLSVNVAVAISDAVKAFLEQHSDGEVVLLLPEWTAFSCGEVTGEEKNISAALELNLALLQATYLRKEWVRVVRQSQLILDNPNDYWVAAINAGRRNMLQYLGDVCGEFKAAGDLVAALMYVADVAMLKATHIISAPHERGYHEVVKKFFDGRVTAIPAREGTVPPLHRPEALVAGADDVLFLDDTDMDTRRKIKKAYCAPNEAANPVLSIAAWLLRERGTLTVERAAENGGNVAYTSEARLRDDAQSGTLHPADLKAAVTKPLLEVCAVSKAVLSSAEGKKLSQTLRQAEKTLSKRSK

[8] = target: T4, Tyrosyl-tRNA synthetase, putative (Trypanosoma cruzi (strain CL Brener)); experiment: Trypanosoma cruzi tyrosyl tRNA synthetase (TcYRS) SOP; format: functional; conditions: 30 µM
[9] = target: Chromo domain-containing protein 1 (Saccharomyces cerevisiae (strain ATCC 204508 / S288c) (Baker's yeast)) (UniProt P32657); experiment: ScCHD-1 Enzyme Inhibition Assay; format: functional; conditions: 30 µM; also: in the data most compounds retested in dose-response had high values
Chromo domain-containing protein 1 (Saccharomyces cerevisiae (strain ATCC 204508 / S288c) (Baker's yeast)), sequence (P32657 whole entry, the tested form may be a part): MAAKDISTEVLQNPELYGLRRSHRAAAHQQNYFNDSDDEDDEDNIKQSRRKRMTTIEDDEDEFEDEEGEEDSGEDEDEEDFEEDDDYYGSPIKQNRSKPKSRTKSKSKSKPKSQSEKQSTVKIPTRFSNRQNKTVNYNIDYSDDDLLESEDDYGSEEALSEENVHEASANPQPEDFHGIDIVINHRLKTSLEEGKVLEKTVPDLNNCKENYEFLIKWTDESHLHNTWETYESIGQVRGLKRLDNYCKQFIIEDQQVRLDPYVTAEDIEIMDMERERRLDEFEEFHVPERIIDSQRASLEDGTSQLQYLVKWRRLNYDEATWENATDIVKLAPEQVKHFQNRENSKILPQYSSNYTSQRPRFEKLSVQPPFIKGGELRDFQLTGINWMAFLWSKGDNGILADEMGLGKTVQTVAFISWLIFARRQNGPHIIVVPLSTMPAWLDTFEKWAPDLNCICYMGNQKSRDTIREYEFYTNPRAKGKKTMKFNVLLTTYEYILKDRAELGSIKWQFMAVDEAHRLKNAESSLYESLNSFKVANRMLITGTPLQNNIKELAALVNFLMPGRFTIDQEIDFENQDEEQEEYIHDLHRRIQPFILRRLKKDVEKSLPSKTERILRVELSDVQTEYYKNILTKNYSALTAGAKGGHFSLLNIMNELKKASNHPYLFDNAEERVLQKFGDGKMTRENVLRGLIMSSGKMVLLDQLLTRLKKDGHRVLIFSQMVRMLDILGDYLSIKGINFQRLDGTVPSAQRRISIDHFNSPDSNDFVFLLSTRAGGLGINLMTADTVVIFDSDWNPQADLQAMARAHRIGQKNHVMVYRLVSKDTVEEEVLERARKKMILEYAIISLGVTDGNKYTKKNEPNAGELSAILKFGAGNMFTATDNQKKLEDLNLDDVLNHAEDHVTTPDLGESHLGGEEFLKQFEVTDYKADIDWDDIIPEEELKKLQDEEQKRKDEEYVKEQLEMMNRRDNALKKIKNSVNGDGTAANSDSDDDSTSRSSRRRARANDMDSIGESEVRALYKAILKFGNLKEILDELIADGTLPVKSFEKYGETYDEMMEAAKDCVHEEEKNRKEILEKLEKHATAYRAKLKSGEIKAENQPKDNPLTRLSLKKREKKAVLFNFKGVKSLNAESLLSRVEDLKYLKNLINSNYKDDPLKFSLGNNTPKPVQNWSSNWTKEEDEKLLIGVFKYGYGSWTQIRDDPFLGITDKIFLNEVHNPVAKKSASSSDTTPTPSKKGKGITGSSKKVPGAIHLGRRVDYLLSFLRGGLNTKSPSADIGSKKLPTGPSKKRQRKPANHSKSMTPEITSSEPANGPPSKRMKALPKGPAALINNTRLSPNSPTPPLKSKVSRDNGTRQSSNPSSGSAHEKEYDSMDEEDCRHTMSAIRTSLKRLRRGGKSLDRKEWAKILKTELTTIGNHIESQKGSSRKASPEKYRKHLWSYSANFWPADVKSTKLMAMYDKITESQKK

Protein translocase subunit SecA (Escherichia coli (strain K12)), sequence (P10408 whole entry): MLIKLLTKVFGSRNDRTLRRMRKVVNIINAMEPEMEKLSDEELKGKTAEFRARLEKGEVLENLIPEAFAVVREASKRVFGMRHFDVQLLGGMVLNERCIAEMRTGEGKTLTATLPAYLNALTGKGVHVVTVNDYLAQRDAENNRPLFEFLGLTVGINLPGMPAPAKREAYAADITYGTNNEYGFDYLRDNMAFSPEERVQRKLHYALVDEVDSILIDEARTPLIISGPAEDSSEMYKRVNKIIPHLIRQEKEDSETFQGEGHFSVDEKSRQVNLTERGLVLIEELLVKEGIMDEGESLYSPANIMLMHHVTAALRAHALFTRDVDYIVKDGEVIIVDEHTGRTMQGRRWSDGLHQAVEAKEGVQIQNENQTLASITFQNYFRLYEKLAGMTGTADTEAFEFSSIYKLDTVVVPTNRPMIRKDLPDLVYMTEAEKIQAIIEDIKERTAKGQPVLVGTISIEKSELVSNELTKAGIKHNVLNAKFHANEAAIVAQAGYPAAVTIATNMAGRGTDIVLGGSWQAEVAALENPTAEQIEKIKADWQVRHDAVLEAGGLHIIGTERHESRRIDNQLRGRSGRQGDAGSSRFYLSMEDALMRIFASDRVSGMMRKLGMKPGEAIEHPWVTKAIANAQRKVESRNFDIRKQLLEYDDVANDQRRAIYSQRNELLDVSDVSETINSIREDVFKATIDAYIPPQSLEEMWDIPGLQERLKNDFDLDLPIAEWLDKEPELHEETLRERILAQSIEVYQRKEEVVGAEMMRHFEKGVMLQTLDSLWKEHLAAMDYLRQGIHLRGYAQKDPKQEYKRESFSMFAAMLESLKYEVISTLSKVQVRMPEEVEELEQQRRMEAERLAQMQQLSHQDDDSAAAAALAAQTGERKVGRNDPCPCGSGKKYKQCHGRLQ

| SMILES | Percent Effect [1] | Percent Effect [2] | Percent Effect [3] | Percent Effect [4] | Percent Effect (Trypanosoma cruzi) | Percent Effect [5] | Percent Effect [6] | Percent Effect (Homo sapiens) | Percent Effect [7] | Percent Effect [8] | Percent Effect [9] |
| --- | --- | --- | --- | --- | --- | --- | --- | --- | --- | --- | --- |
| CC(C)n1ccnc1C1CCN(Cc2ccc(Cl)c(F)c2)CC1 | -4.75% | 5.2% | 1.93% | 15.3% | 0.885% | -4.14% | 12.5% | 18.3% | 6.45% | 8.64% | 0.763% |
| CCOc1ccc(CC(CNC(=O)c2ccoc2)C(N)=O)cc1 (stereo not given) | -5.97% | 13% | -355% | -18.6% | 8.13% | -3.16% | 16.7% | 7.68% | 7.62% | 21.2% | -16.2% |
| Cc1nccn1CC1CCCN1S(=O)(=O)Cc1ccccc1F (stereo not given) | -5.1% | 22.8% | 1.28% | -4.39% | -1.79% | 1.14% | 2.05% | 13.2% | 4.43% | 21.5% | -7.01% |
| Cc1cnn(CCNCc2ccc(F)cc2Cl)c1 | -3.52% | 8.11% | -1.08% | 10.9% | -1.02% | 0.554% | 10.9% | -9.92% | 1.98% | 13.4% | 1.6% |
| CCn1cc(NC(=O)NCC(c2cccc(F)c2)N(C)C)cn1 (stereo not given) | 0.401% | 13.2% | 0.674% | 6.49% | -0.752% | 0.383% | 4.68% | -12.5% | 11.3% | 21.9% | -5.78% |
| CCc1nc(C)c(C(=O)NCCNc2cnccn2)s1 | -1.34% | 21.1% | -0.0117% | -1.62% | 1.77% | -1.44% | 15.8% | 4.13% | 9.36% | 25.9% | -8.55% |
| c1ncn(CC2CN(Cc3csc(C4CCCC4)n3)CCO2)n1 (stereo not given) | -7.65% | 15.8% | -7.05% | 15.7% | 3.46% | -1.44% | -2.79% | 2.48% | 4.43% | 23.5% | -9.07% |
| Cc1nnc(CCNC2CCN(c3ncnc4c(C)csc34)CC2)s1 | -3.21% | 7.79% | 3.06% | 11% | 7.77% | -2.76% | 12.8% | 40.2% | 8.6% | 16.1% | -8.66% |
| CN(C)CCO[C@@H]1CC[C@H]2[C@H]1OCCN2C(=O)CCc1ccccc1 | -1.21% | 2.67% | -7.4% | -1.11% | -2.7% | -57.5% | 0.171% | -1.39% | 0% | 2.5% | -6.72% |
| Cn1cc(CNCCOc2ccc(F)c(F)c2)c(-c2cccnc2)n1 | -6.54% | 5.41% | -6.5% | 20.6% | 1.47% | 0.744% | 5.41% | 7.57% | 4.3% | 8.64% | -3.29% |
| Cc1cccc(C(=O)NCc2ccc(N3CCCCC3)nc2)n1 | -0.795% | 13.9% | 3.85% | 4.23% | -2.97% | -1.5% | 11.8% | 24.3% | 8.33% | 15.2% | -1.41% |
| CCc1nc(CN2CCCN(C(=O)C(C)n3cncn3)CC2)cs1 (stereo not given) | -4.01% | 2.6% | -3.41% | 4.94% | -6.93% | 6.05% | 4.05% | 19.8% | 4.85% | 2.44% | -3.41% |
| COCCN1CC[C@@H]2O[C@@H](COCC(=O)N3CCCC3)CC[C@@H]21 | -3.65% | 5.48% | -6.36% | 2.85% | 7.94% | -3.99% | 3.85% | -31.2% | 7.29% | 13.6% | -5.05% |
| CC(C)(C)n1cc(C(=O)N2CCN(Cc3ccsc3)CC2)cn1 | -3.19% | 10.5% | 2.2% | 9.1% | 7.71% | -3.06% | 3.51% | -5.26% | 6.37% | 17.1% | -11% |
| COc1cccc(CCC(=O)N2CCCC(n3cc(C)cn3)C2)c1 (stereo not given) | 0.219% | -3.8% | 11.1% | -1.76% | -0.923% | 9.25% | 1.03% | -7.62% | -5.21% | 0% | -20% |
| Cn1ccc(C(=O)N2CCN(c3ncccn3)CC2)cc1=O | -7.23% | 5.41% | 33.6% | 9.56% | -3.49% | -2% | 6.13% | 4.12% | 3.45% | 11.1% | -2.92% |
| CCn1ncnc1C(NC(=O)CC1CCN(C(C)C)CC1)C1CC1 (stereo not given) | -12.1% | -2.7% | -3.06% | -6.3% | -6.16% | -1.74% | 3.18% | -5.64% | -2.15% | 1.24% | -3.37% |
| CCOC(=O)NC(CNC(=O)c1ccccn1)CC(C)C (stereo not given) | -4.62% | 5.41% | 0.908% | -3.92% | -3.03% | 2.23% | 4.72% | -2.89% | 2.15% | 8.64% | -5.52% |
| Cc1nc(C)c(C(=O)NCCNC(=O)c2ccc(F)cc2F)s1 | -1.94% | 10.8% | -1.06% | 22.4% | 5.85% | -4.25% | 15.8% | 16.4% | 8.91% | 23.2% | -8.6% |
| CC(O)CNC(=O)NCc1ccc(N2CCNC(=O)C2)cc1 (stereo not given) | -3.56% | 20.8% | -9.88% | 10.6% | 2.06% | -0.712% | 4.73% | -4.97% | 11.7% | 21.9% | -11.2% |
